The record followed here is PubChem BioAssay (NCI).

Among the test systems are DU-145 prostate; K-562 leukemia; MALME-3M melanoma; MDA-MB-231 breast; RXF 393 renal; SF-268 CNS; SF-295 CNS; SF-539 CNS; UACC-257 melanoma; M14 melanoma.
Common to all, as to experiment: NCI-60 one-dose screen, 48 h (100 = growth as untreated, 0 = no growth, -100 = all killed)
Common to all, as to details: 10 µM unless noted

Molecules are shown by their SMILES. This is part of a sample that, as a whole, favours compounds with a hit. Of some 83,000 tested, about 20% had one in any assay.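 Activity criterion: percent growth below 10, measured after cells in 96-well plates were exposed to a single compound concentration for 48 hours.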 Unmarked numbers belong to inactive results. Calls of active or inactive are those of the source.

As for `COc1cnc2c(c1)C(=O)c1c-2n(CCCNC2=NCCS2)c(=O)c2cc(F)ccc12`, the growth with DU-145 prostate is 14.9%; in the experiment with K-562 leukemia it was -34.4% (active); in the experiment with MALME-3M melanoma, 27.8%; with MDA-MB-231 breast it was 51%; in the experiment with RXF 393 renal it was 35.1%; in the experiment on SF-268 CNS, 23.2%. For the same compound, the growth with SF-295 CNS was -5.74% (active); in the experiment with SF-539 CNS it was -13.2% (active); in the experiment on UACC-257 melanoma, 21.8%; in the experiment on M14 melanoma, 5.96% (active).

Turning to `C[C@H]1c2cccc(O)c2C(O)=C2C(=O)[C@]3(O)C(O)=C(C(N)=O)C(=O)[C@@H](N(C)C)[C@@H]3[C@@H](O)[C@@H]21`, the growth is 47.7% in the experiment on DU-145 prostate; 37.9% in the experiment on K-562 leukemia; 27.8% in the experiment with MALME-3M melanoma; 74.6% with MDA-MB-231 breast; 58.3% in the experiment on RXF 393 renal; 28.2% in the experiment on SF-268 CNS. The growth with SF-295 CNS is 19.2%; in the experiment on SF-539 CNS, 25.6%; in the experiment on UACC-257 melanoma it was 57.7%; with M14 melanoma, 32.1%.

Consider `N#CC(C#N)C(C#N)C#N`, for which the growth in the experiment with DU-145 prostate was 112%; in the experiment with K-562 leukemia it was 105%; in the experiment with MALME-3M melanoma, 114%; in the experiment with MDA-MB-231 breast, 108%; in the experiment with RXF 393 renal, 110%; with SF-268 CNS, 104%. Besides, the growth is 102% in the experiment with SF-295 CNS, 105% with SF-539 CNS, 85.7% with UACC-257 melanoma and 99.7% in the experiment on M14 melanoma.

In the case of `N/C(=N\c1nc2ccccc2s1)NC(=O)Nc1ccccc1Cl`, the growth was 21.8% with DU-145 prostate; 6.5% (active) with K-562 leukemia; 63.3% in the experiment with MALME-3M melanoma; 42.1% in the experiment with MDA-MB-231 breast; -13.9% (active) with RXF 393 renal; 60.9% with SF-268 CNS. The growth was 9.08% (active) with SF-295 CNS, -14.2% (active) with SF-539 CNS, 62.3% in the experiment on UACC-257 melanoma and 13.4% in the experiment on M14 melanoma.

As to `CCOC(=O)C1=CCC(n2cc(C)c(=O)[nH]c2=O)O1` (stereo not given), the growth is 119% with DU-145 prostate; 99.4% with K-562 leukemia; 120% with MALME-3M melanoma; 97.3% in the experiment with MDA-MB-231 breast; -5.82% (active) in the experiment with RXF 393 renal; 117% in the experiment with SF-268 CNS. Further, the growth in the experiment on SF-295 CNS is 116%; in the experiment with SF-539 CNS, 101%; in the experiment on UACC-257 melanoma, 96.3%; in the experiment with M14 melanoma, 106%.

`CN(C)c1ncnc2c1ncn2C1CCCCO1` (stereo not given): the growth is 115% in the experiment on DU-145 prostate; 102% with K-562 leukemia; 101% with MALME-3M melanoma; 106% with MDA-MB-231 breast; 114% in the experiment on RXF 393 renal; 106% in the experiment with SF-268 CNS. The growth in the experiment on SF-295 CNS is 116%; in the experiment with SF-539 CNS, 103%; with UACC-257 melanoma, 106%; in the experiment on M14 melanoma, 105%.

`C[C@H](C(=O)N[C@@H](Cc1ccc(-c2ccccc2)cc1)C(=O)NC1CC(C)(C)NC(C)(C)C1)c1ccc(-c2ccccc2)c(F)c1`: the growth with DU-145 prostate was -89.3% (active); with K-562 leukemia, -53.7% (active); with MALME-3M melanoma, -77.4% (active); with MDA-MB-231 breast, -53.6% (active); with RXF 393 renal it was -55.6% (active); in the experiment with SF-268 CNS it was -58.1% (active). The growth in the experiment on SF-295 CNS was -54.5% (active); in the experiment on SF-539 CNS, -78.6% (active); in the experiment with UACC-257 melanoma, -62.9% (active); in the experiment on M14 melanoma it was -79.2% (active).

Take `NS(=O)(=O)c1cc2c(cc1Cl)NC=NS2(=O)=O`: the growth in the experiment on DU-145 prostate is 111%; in the experiment on K-562 leukemia it was 120%; in the experiment on MALME-3M melanoma, 103%; in the experiment on MDA-MB-231 breast, 113%; in the experiment with RXF 393 renal, 121%; with SF-268 CNS, 109%. For the same compound, the growth in the experiment with SF-295 CNS is 104%; with SF-539 CNS, 103%; in the experiment on UACC-257 melanoma, 104%; with M14 melanoma, 96.4%.

As for `C[C@H]1O[C@@H](O[C@H]2[C@@H](O)C[C@H](O[C@H]3[C@@H](O)C[C@H](O[C@H]4CC[C@]5(C)C6C[C@@H](O)[C@]7(C)[C@@H](C8=CC(=O)OC8)CC[C@]7(O)C6CC[C@@H]5C4)O[C@@H]3C)O[C@@H]2C)C[C@H](O)[C@@H]1O` (stereo not given in full), the growth with DU-145 prostate was -100% (active); with K-562 leukemia it was -24.2% (active); with MALME-3M melanoma, -57.2% (active); in the experiment with MDA-MB-231 breast, -83.6% (active); in the experiment on RXF 393 renal, -22.4% (active); in the experiment on SF-268 CNS, -100% (active). The growth in the experiment with SF-295 CNS is -99.9% (active); in the experiment on SF-539 CNS, -96.2% (active); with UACC-257 melanoma, -100% (active); with M14 melanoma, -81.6% (active).

In the case of `COc1c(O)cc2c(c1CC=C(C)C)OC(=O)c1c(cc(O)c(CC=C(C)C)c1O)O2`, the growth in the experiment on DU-145 prostate was 71.6%; with K-562 leukemia it was 23.9%; in the experiment on MALME-3M melanoma, 113%; in the experiment with MDA-MB-231 breast it was 4.16% (active); with RXF 393 renal, -43.5% (active); with SF-268 CNS, 41%. For the same compound, the growth was 81% in the experiment on SF-295 CNS, 68.8% with SF-539 CNS, 92.6% in the experiment on UACC-257 melanoma and 27.3% in the experiment with M14 melanoma.

For the compound `COc1cc(C2=NN(C=O)C(c3cccc(Nc4ccnc5cc(Cl)ccc45)c3)C2)cc(OC)c1OC` (stereo not given), the growth in the experiment on DU-145 prostate was 80.2%; in the experiment on K-562 leukemia it was 46.5%; in the experiment on MALME-3M melanoma it was 89.3%; in the experiment on MDA-MB-231 breast, 76.5%; in the experiment with RXF 393 renal, 72.2%; in the experiment with SF-268 CNS, 74.2%. Besides, the growth in the experiment with SF-295 CNS was 66.8%; in the experiment on SF-539 CNS, 91.7%; in the experiment on UACC-257 melanoma, 73.2%; with M14 melanoma, 64.1%.

On to `Nc1nc(SCc2cccnc2)c2ncn(C3OC(CO)C(O)C3O)c2n1` (stereo not given), for which the growth is 113% in the experiment with DU-145 prostate; 113% in the experiment on K-562 leukemia; 92.4% in the experiment on MALME-3M melanoma; 94.7% with MDA-MB-231 breast; 101% in the experiment on RXF 393 renal; 90.6% with SF-268 CNS. The growth with SF-295 CNS was 99.1%; in the experiment with SF-539 CNS, 95.1%; in the experiment on UACC-257 melanoma, 92.7%; in the experiment on M14 melanoma it was 97.8%.

For `NC(=N\N=C/Cc1ccccc1)/C(N)=N\N=C\Cc1ccccc1`, the growth is 101% in the experiment on DU-145 prostate; 103% with K-562 leukemia; 144% with MALME-3M melanoma; 97.7% with MDA-MB-231 breast; 121% in the experiment on RXF 393 renal; 94% in the experiment on SF-268 CNS. The growth is 108% with SF-295 CNS, 93% in the experiment on SF-539 CNS, 101% with UACC-257 melanoma and 105% in the experiment with M14 melanoma.
